# High-throughput results from PubChem BioAssay.
# Most compounds without a hit are left out; they make up all but 1.8% or so of the library.
# Fam108B inh = counter-screen for RBBP9 inhibitors: inhibitors of mouse Fam108B; recombinant Fam108B, FP-Rh probe fluorescence polarization; inhibition, % at 9.51 µM; hit rate 0.33% among 300,000; AID 1947;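 active = inhibition above the screen mean inhibition plus 3 SD, computed separately per campaign, cut at about 18% in these data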;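 also: inhibitors lower polarization as less probe binds the enzyme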
# PME-1 primary = PME-1 (human) inhibition; hit rate 0.53% among 320,000; inhibition, % at 5.9 µM; Q9Y570; recombinant PME-1, FP-Rh probe fluorescence polarization;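 active = inhibition above the campaign mean of all compounds plus 3 SD, cut at about 26% in these data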;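 also: competitive labeling of PME-1 active site by serine hydrolase directed probe; 0% = PME-1 with DMSO and 100% = wells lacking PME-1 enzyme; inhibitors block probe labeling so polarization falls and inhibition rises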
# Target sequence (Q9Y570 whole entry, looked up): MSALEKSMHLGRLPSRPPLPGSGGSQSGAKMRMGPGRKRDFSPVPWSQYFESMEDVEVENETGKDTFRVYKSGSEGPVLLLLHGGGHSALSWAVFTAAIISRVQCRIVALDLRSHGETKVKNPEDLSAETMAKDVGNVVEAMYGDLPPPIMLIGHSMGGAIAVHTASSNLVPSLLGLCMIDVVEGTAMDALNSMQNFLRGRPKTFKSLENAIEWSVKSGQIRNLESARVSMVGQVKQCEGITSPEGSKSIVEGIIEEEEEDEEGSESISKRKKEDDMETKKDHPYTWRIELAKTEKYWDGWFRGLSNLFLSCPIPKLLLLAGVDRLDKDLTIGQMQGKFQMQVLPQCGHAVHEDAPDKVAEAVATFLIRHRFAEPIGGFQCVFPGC
# GSTO1 inh = counter-screen for RBBP9 inhibitors: inhibitors of human GSTO1 | P78417 | recombinant GSTO1, activity-based probe fluorescence polarization | inhibition, % at 5.96 µM | hit rate 1.1% among 300,000;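 active = inhibition above the campaign mean inhibition plus 3 SD, cut at about 35% in these data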;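 also: 0% = GSTO1-1 with DMSO and 100% = wells lacking GSTO1-1 enzyme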
# PAD4 FP inh = blocks human protein arginine deiminase 4 | Q9UM07 | recombinant PAD4, RCA probe fluorescence polarization | inhibition, % at 6.36 µM | hit rate 0.41% among 330,000;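 active = percent inhibition above a cutoff equal to the mean of all tested compounds plus 3 SD, cut at about 15% in these data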;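 also: 0% = PAD4 with RCA probe and DMSO and 100% = probe without PAD4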
# LYPLA1 counter = blocks human lysophospholipase 1, a PME1 counter-screen; O75608; recombinant LYPLA1, FP-Rh probe fluorescence polarization; inhibition, % at 5.9 µM; hit rate 0.16% among 320,000; AID 2174;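 active = inhibition above the mean of all tested compounds plus 3 SD, set per campaign, cut at about 14% in these data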;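 also: inhibitors block serine hydrolase probe labeling of LYPLA1 so polarization falls; 0% = enzyme with DMSO and 100% = wells lacking LYPLA1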
# LYPLA2 inh = blocks human lysophospholipase 2, a PME1 counter-screen; O95372; recombinant LYPLA2, FP-Rh probe fluorescence polarization; inhibition, % at 5.9 µM; hit rate 0.38% among 320,000;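 active = inhibition above the screen-wide mean plus 3 SD, limit set per campaign, cut at about 26% in these data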;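 also: 0% = LYPLA2 with DMSO and 100% = wells lacking LYPLA2 enzyme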
# Target sequence (O95372 whole entry, looked up): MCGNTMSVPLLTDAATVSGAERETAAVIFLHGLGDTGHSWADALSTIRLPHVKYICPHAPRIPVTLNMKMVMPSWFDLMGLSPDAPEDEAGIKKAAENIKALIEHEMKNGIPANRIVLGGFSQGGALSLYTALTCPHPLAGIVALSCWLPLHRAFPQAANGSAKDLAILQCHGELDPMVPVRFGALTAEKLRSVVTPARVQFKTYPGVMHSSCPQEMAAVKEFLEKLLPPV
# LYPLA1 confirm = LYPLA1 (human) inhibition, confirmation counter-screen; shares compounds with LYPLA1 counter; recombinant LYPLA1, FP-Rh probe fluorescence polarization; inhibition, % at 5.9 µM; hit rate 69% among 480;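 active = mean inhibition across replicates above the hit cutoff set in the primary screen, cut at about 15% in these data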;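 also: loss of FP-Rh probe labeling of LYPLA1 seen as lower polarization; 0% = LYPLA1 with DMSO and 100% = wells lacking LYPLA1 enzyme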
# LYPLA2 confirm = LYPLA2 (human) inhibition, confirmation counter-screen. hit rate 72% among 1,100. AID 2232. recombinant LYPLA2, FP-Rh probe fluorescence polarization. shares compounds with LYPLA2 inh. inhibition, % at 5.9 µM;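 active = mean inhibition across replicates above the hit cutoff set in the primary screen, cut at about 26% in these data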;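 also: blocked labeling of the enzyme by serine hydrolase FP-Rh probe lowers polarization; 0% = enzyme with DMSO and 100% = wells lacking LYPLA2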
# LYPLA2 ABPP = inhibitors of human LYPLA2; inhibition, % at 20 µM; hit rate 30% among 150; rhLYPLA2 in mouse brain proteome, gel ABPP FP-Rh; shares compounds with LYPLA2 inh;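 active = inhibition of LYPLA2 enzyme probe labeling above about 50%, limit read from the data; inactive = inhibition below that limit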;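 also: loss of FP-Rh probe labeling of the LYPLA2 gel band measured as band density; 0% = DMSO only control band and 100% = blank gel background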
# PAD4 FP conf = confirmation of human PAD4 inhibitors. shares compounds with PAD4 FP inh. recombinant PAD4, RCA probe fluorescence polarization. inhibition, % at 6.36 µM. hit rate 28% among 1,200;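 active = mean inhibition across replicates above the hit cutoff set by the earlier primary screen, cut at about 15% in these data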;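 also: inhibitors block active-site labeling by the probe so polarization falls; 0% = PAD4 with probe and DMSO and 100% = probe without PAD4 enzyme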
# Numbers without * were called inactive; · = not tested or not shown; + = active, no number.
SMILES,Fam108B inh,PME-1 primary,GSTO1 inh,PAD4 FP inh,LYPLA1 counter,LYPLA2 inh,LYPLA2 confirm,others
Cc1n[nH]c(C)c1N1C(=O)c2cccc3c(N4CCCCCC4)ccc(c23)C1=O,8.3,17.0,13.2,38.2*,19.5*,21.8,·,LYPLA1 confirm=18.8*;PAD4 FP conf=26.7*
O=C(N1CCOCC1)n1nnc2ccccc21,1.8,1.9,2.2,-0.3,91.1*,46.9*,51.5*,LYPLA1 confirm=94.1*
Cc1ccc(O)c(NC(=S)NC(=O)Cc2ccc(Cl)cc2)c1,-2.5,1.5,-3.2,-1.8,2.1,4.1,·,
CCN1/C(=C/C=C/c2oc3ccc(-c4ccccc4)cc3[n+]2CC)Oc2ccc(-c3ccccc3)cc21,-10.9,72.1*,-67.8,62.8*,58.4*,64.1*,-176.4,LYPLA1 confirm=-47.4;PAD4 FP conf=45.0*
O=C1C(Cc2ccccc2)Nc2ncnc(N3CCc4ccccc4C3)c2N1Cc1ccc(Br)cc1 (stereo not given),-4.2,-4.5,3.0,-3.1,-3.8,-1.3,·,
O=c1[nH]c(CN2CCN(C/C=C/c3ccccc3)CC2)nc2cc(Cl)ccc12,2.5,0.8,-2.0,0.3,34.4*,32.0*,31.1*,LYPLA1 confirm=40.7*
O=C(COc1ccc(Br)cc1)Nc1ccc(Cc2ccncc2)cc1,-0.7,-16.8,-6.3,0.8,23.1*,29.6*,21.8,LYPLA1 confirm=25.2*
COCc1cc(C)n(CC(=O)Nc2ccc(N3CCOCC3)c(Cl)c2)c(=O)c1C#N,0.3,-4.8,4.8,4.5,2.1,0.9,·,
COc1ccc(OC)c2c1nc1n2CCS1,0.0,-1.5,-5.3,-2.8,2.5,1.2,·,
COc1ccc(OC)c2c1C(=O)c1ccccc1C2=O,15.6,27.7*,9.9,41.3*,22.0*,22.2,·,LYPLA1 confirm=4.2;PAD4 FP conf=37.7*
O=c1ccc2ccc(Oc3ccc([N+](=O)[O-])cc3Cl)cc2o1,2.7,7.2,-6.5,3.5,16.2*,69.9*,66.4*,LYPLA1 confirm=21.8*
COc1cc(/C=C2\CCCc3c2nc2ccccc2c3C(=O)O)cc(Br)c1O,0.5,2.1,-2.1,-4.9,3.5,-1.3,·,
CC1CCCN(C(=O)CN2C(=O)C(C)Oc3ccccc32)C1 (stereo not given),1.3,1.0,2.3,4.3,5.2,28.9*,-2.5,
CCC(=O)N1CCN(c2ccc(NC(=S)NC(=O)c3cccc([N+](=O)[O-])c3)cc2)CC1,4.8,0.2,5.9,3.4,39.0*,58.0*,54.9*,LYPLA1 confirm=32.5*
Cc1ccc2nc(/C(C#N)=C/c3ccccc3C(=O)O)[nH]c2c1,-1.9,1.4,-2.8,-7.8,-4.1,-6.5,·,
O=C(c1ccncc1)N1N=C(c2ccc(Cl)cc2)CC1c1ccccc1O (stereo not given),-0.9,-3.9,-7.1,-5.0,0.1,4.9,·,
Cc1ccc(NS(=O)(=O)c2cccc(C(=O)N3CCN(c4ncccn4)CC3)c2)cc1,·,30.7*,·,36.5*,24.0*,49.5*,1.6,LYPLA1 confirm=-1.3;PAD4 FP conf=3.0
c1cc2c3c(cccc3c1)NC1(CCCCC1)N2,2.8,-3.2,15.6,-12.6,-9.0,-9.6,·,
O=C(CCNC(=O)c1ccco1)NCc1ccc(F)cc1,·,·,·,-10.6,·,·,·,
CC(=O)c1c(C)[nH]c(=S)c(C#N)c1-c1ccc(Cl)cc1,0.3,2.8,3.2,-5.7,0.7,-3.4,·,
CC(=O)c1ccc(N2CCN(C(=O)Nc3ccc(C(C)C)cc3)CC2)cc1,0.6,5.1,0.1,2.5,3.0,47.8*,41.7*,
O=C(Nc1ccc2oc(-c3cccnc3)nc2c1)c1ccc2c(c1)OCCO2,-5.8,-15.1,11.1,-2.2,20.7*,47.2*,48.7*,LYPLA1 confirm=53.2*
O=C(NCCNC(=O)c1cc(OCC(F)(F)F)ccc1OCC(F)(F)F)Nc1cccc(C(F)(F)F)c1,2.5,-5.4,-5.1,4.2,33.1*,60.6*,49.6*,LYPLA1 confirm=43.8*
COc1ccccc1N(C)S(=O)(=O)c1ccc(C(=O)Nc2ccncc2)cc1,0.5,-2.0,4.8,0.3,-0.7,-6.1,·,
COc1ccc(-n2nc(C(=O)NCC(=O)N3CCN(Cc4ccccc4)CC3)c3ccccc3c2=O)cc1,3.4,-5.0,0.9,-3.0,42.5*,68.7*,66.8*,LYPLA1 confirm=46.7*
SMILES,Fam108B inh,PME-1 primary,GSTO1 inh,PAD4 FP inh,LYPLA1 counter,LYPLA2 inh,LYPLA2 confirm,others
COc1ccc(N)c2c1C(=O)c1ccccc1C2=O,12.3,18.0,14.2,32.9*,20.2*,14.7,·,LYPLA1 confirm=14.2*;PAD4 FP conf=10.2
COc1cc(/C=N/NC(=O)c2nc(C)cc(C)n2)ccc1O,-0.7,-0.4,-0.2,2.4,1.4,3.7,·,
COCOc1cc(O)c(C(=O)/C=C/c2ccccc2)c(OCOC)c1,-2.9,-10.2,1.9,3.2,-2.1,7.7,·,
Cc1c(Br)c([N+](=O)[O-])nn1CC(=O)Nc1ccc(Cc2ccncc2)cc1,-0.1,-0.1,-10.2,1.7,23.4*,59.0*,66.7*,LYPLA1 confirm=34.6*
CCN(CC)S(=O)(=O)c1cccc(-c2nnc(SCCOc3ccccc3C)o2)c1,-1.1,-1.4,-1.4,0.2,29.3*,-8.1,·,LYPLA1 confirm=34.3*
CC(=O)c1ccc(OCc2cc(C(=O)N(C)CCOc3ccc(C)cc3)no2)cc1,0.6,1.4,-2.4,5.0,20.3*,26.1*,9.4,LYPLA1 confirm=22.7*
Cn1cc(C(=O)N/N=C/C2=C(N3CCOCC3)C(=C\c3ccccc3)/CC2)ccc1=O,-1.1,5.2,4.7,0.1,1.0,-1.3,·,
Cc1ccc(-n2nc(C)c(C(=O)O)n2)c(C)c1,4.2,0.4,1.2,-1.5,-6.6,0.5,·,
Cn1c2ccccc2c2cc(/C=N/NC(=O)c3cc(O)cc(O)c3)ccc21,8.3,12.1,-35.2,-3.6,-28.8,-42.6,·,
Cc1cc2c3c(c1)C1(SCC(=O)N1c1ccc(F)cc1)C(=O)N3C(C)(C)CC2C (stereo not given),-0.9,-1.3,-12.5,14.6,0.6,6.2,·,
Cc1cc(O)ccc1N/C=C1\CCCC1=O,8.3,24.3,28.9,41.5*,19.5*,14.6,·,LYPLA1 confirm=3.1;PAD4 FP conf=0.4
Cc1onc(-c2ccccc2Cl)c1C(=O)NCc1ccc2c(c1)cc(C)n2C,8.2,23.1,12.8,38.1*,16.0*,21.9,·,LYPLA1 confirm=13.2;PAD4 FP conf=11.2
O=C1c2ccccc2N[C@@H]2C=CC[C@@H]2N1O,·,·,·,4.1,·,·,·,
Cc1nn(-c2ccccc2)c2sc(C(=O)OC3CCOC3=O)cc12 (stereo not given),-3.8,-2.1,10.8,1.9,-6.9,36.5*,42.5*,
